# Experimental data from PubChem BioAssay (NCI).
# The panel holds about 83,000 compounds, 20% with a hit somewhere; the sample as a whole holds those more often.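 Percent growth is the endpoint: 0 to 100 indicates growth inhibition (40 means 60% inhibition), 0 means no net growth, and negative values indicate cell death.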 Activity calls are given as the source filed them. Rule for the calls: active = growth percent below 10; inactive = the rest.
# System: BT-549 breast
# Assay: NCI-60 one-dose screen, 48 h (100 = growth as untreated, 0 = no growth, -100 = all killed)
# Settings: 10 µM unless noted
row,SMILES,growth
1,COc1ccc(N2CCN(C(=O)CSc3ccc(-c4nc5cc(C)c(C)cc5[nH]4)cn3)CC2)cc1,32.9% (inactive)
2,COc1ccc(Cn2cc3c(c2-c2ccccc2)CCCc2cnoc2-3)cc1,77.3% (inactive)
3,O=C1Nc2ccc(Cl)cc2/C1=C/c1ccc(OCc2ccc(Br)cc2F)cc1,129% (inactive)
4,Nc1nc(-c2cccc([N+](=O)[O-])c2)c(N=Nc2ccccc2Cl)s1,71.6% (inactive)
5,Oc1ccc(-c2nnc(SCc3ccc(O)c4ncccc34)o2)cc1,12.8% (inactive)
6,Oc1ccc(CSc2nnc(-c3ccccc3)n2-c2ccccc2)c2cccnc12,25.2% (inactive)
7,Oc1ccc(-c2nnc(SCc3ccc(O)c4ncccc34)n2-c2ccccc2)cc1,26.9% (inactive)
8,O=C1[C@@H]2Cc3c([nH]c4ccccc34)[C@H](c3c(Cl)cccc3Cl)N2C(=O)CN1C1CCN(Cc2ccccc2)CC1,29.4% (inactive)
9,CC1COc2c(N3CCN(C)CC3)c(F)cc3c(=O)c(C(=O)N/N=C/c4cc[nH]c4)cn1c23 (stereo unspecified),59.5% (inactive)
10,COc1cc(C(=O)C[n+]2ccc3ccccc3c2)cc(OC)c1OC,107% (inactive)
11,O=C(NNc1nc2cc(F)cc(F)c2n2cccc12)c1ncccn1,20.6% (inactive)
12,O=C(N/N=C\c1ccc(Cl)cc1)c1ccc2nc(-c3ccc(Br)cc3)[nH]c2c1,97.7% (inactive)
13,C=CCn1c(SCC(=O)Nc2cccc(C(=O)/C=C/c3ccc(C)cc3)c2)nc2ccccc2c1=O,122% (inactive)
14,CCOC(=O)c1c(NCC(=O)Nc2ccc(Br)cc2)sc2c1CCCC2,23.9% (inactive)
15,O=c1[nH]c(CNc2ccc(NCc3c(-c4ccccc4)no[n+]3[O-])cc2)nc2c1cnn2-c1ccccc1,62.1% (inactive)
16,CCNC(=O)Oc1ccc(/C(=C(/C)c2ccccc2)c2ccc(OCCN3CCCC3)cc2)cc1,70.4% (inactive)
17,O=C(CCCCCCN1CC(=O)N2[C@@H](c3ccccc3)c3[nH]c4ccccc4c3C[C@H]2C1=O)NO,91.5% (inactive)
18,Cc1cc(-c2ccc3nc(N)sc3c2)nc2ccc3[nH]ncc3c12,33% (inactive)
19,CCN1C(=O)N(CC)C2SC(N/N=C/c3ccccc3F)=NC21 (stereo unspecified),-20.1% (active)

row,SMILES,growth
1,COc1ccc(NC2=C(Cl)C(=O)C(C)=C(C)C2=O)cc1,110% (inactive)
2,Oc1ccccc1-c1nnc(SCc2ccc(O)c3ncccc23)n1-c1ccccc1,25.2% (inactive)
3,Cc1ccc(NC(=O)c2cc(/C=C/C(=O)NO)cc(C(F)(F)F)c2)cc1Nc1nccc(-c2cccnc2)n1,-15.3% (active)
4,Cc1nn(-c2ccc(Br)cc2)c2nc(CCl)[nH]c(=O)c12,101% (inactive)
5,CCn1c2ccc(/C=N/NS(=O)(=O)CCN(C)C)cc2c2cc(/C=N/NS(=O)(=O)CCN(C)C)ccc21,99.1% (inactive)
6,CC(C)Sc1nc(NC2CC2)c(C#N)c(-c2ccccc2)n1,105% (inactive)
7,CCOC(=O)c1nn(-c2ccccc2)c(=O)c2c(N)c(C#N)c(-c3cccs3)cc12,107% (inactive)
8,COc1cc(/C=N/n2cnc3oc(-c4ccccc4)cc3c2=N)cc(CN2CCCC2)c1O,129% (inactive)
9,Oc1ccccc1/C=N/Nc1nc(N/N=C/c2ccccc2O)nc(N2CCOCC2)n1,76.3% (inactive)
10,O=C1C[C@@H](c2ccccc2)Oc2c(Cc3ccccc3O)c(O)c(Cc3cc(Cc4cc(Cc5ccccc5O)ccc4O)ccc3O)c(O)c21,104% (inactive)
11,N/C(=N\OC(=O)CSc1nc2ccccc2s1)c1ccc(Cl)cc1,107% (inactive)
12,O=C(NNc1nc2cc(F)cc(F)c2n2cccc12)c1ccncn1,12.2% (inactive)
13,CCCC(=O)NC(c1cccnc1)c1cc(Cl)c2cccnc2c1O (stereo unspecified),68.8% (inactive)
14,COc1cc(-c2nc(SCc3ccc(C)cc3)[nH]c(=O)c2C#N)ccc1OCc1ccccc1,156% (inactive)
15,Cc1nn(-c2ccccc2)cc1/C=N/Nc1nc(Nc2ccccc2)nc(Nc2ccc(S(N)(=O)=O)cc2)n1,21.5% (inactive)
16,COc1cc2c3c(n(CCCNC4CCCCC4)c(=O)c2cc1OC)-c1cc2c(cc1C3=O)OCO2,78.2% (inactive)
17,COc1cc(O)c2c(c1)/C=C/C[C@H](O)[C@H](O)C(=O)/C=C\C[C@H](C)OC2=O,-29.2% (active)
18,COc1cc(C2CC(c3ccc(Nc4nc(NCCO)nc(Nc5ccc(Cl)cc5)n4)cc3)=Nc3c(N)nc(N)nc3N2)cc(OC)c1OC (stereo unspecified),52.1% (inactive)
19,O=C(c1ccc(O)cc1)[C@@H]1[C@@H]2CCCN2[C@@]2(C(=O)N(C(=O)c3ccc(F)cc3)c3ccccc32)[C@H]1c1ccc(F)cc1,98.5% (inactive)

# System: MDA-MB-435 melanoma
# Assay: as above
# Settings: 10 µM unless noted
row,SMILES,growth
1,COc1ccc(N2CCN(C(=O)CSc3ccc(-c4nc5cc(C)c(C)cc5[nH]4)cn3)CC2)cc1,73.1% (inactive)
2,COc1ccc(Cn2cc3c(c2-c2ccccc2)CCCc2cnoc2-3)cc1,-11.2% (active)
3,O=C1Nc2ccc(Cl)cc2/C1=C/c1ccc(OCc2ccc(Br)cc2F)cc1,104% (inactive)
4,Nc1nc(-c2cccc([N+](=O)[O-])c2)c(N=Nc2ccccc2Cl)s1,89.5% (inactive)
5,Oc1ccc(-c2nnc(SCc3ccc(O)c4ncccc34)o2)cc1,12.3% (inactive)
6,Oc1ccc(CSc2nnc(-c3ccccc3)n2-c2ccccc2)c2cccnc12,13.9% (inactive)
7,Oc1ccc(-c2nnc(SCc3ccc(O)c4ncccc34)n2-c2ccccc2)cc1,21.5% (inactive)
8,O=C1[C@@H]2Cc3c([nH]c4ccccc34)[C@H](c3c(Cl)cccc3Cl)N2C(=O)CN1C1CCN(Cc2ccccc2)CC1,-61.8% (active)
9,CC1COc2c(N3CCN(C)CC3)c(F)cc3c(=O)c(C(=O)N/N=C/c4cc[nH]c4)cn1c23 (stereo unspecified),12.2% (inactive)
10,COc1cc(C(=O)C[n+]2ccc3ccccc3c2)cc(OC)c1OC,100% (inactive)
11,O=C(NNc1nc2cc(F)cc(F)c2n2cccc12)c1ncccn1,24.6% (inactive)
12,O=C(N/N=C\c1ccc(Cl)cc1)c1ccc2nc(-c3ccc(Br)cc3)[nH]c2c1,3.54% (active)
13,C=CCn1c(SCC(=O)Nc2cccc(C(=O)/C=C/c3ccc(C)cc3)c2)nc2ccccc2c1=O,68.6% (inactive)
14,CCOC(=O)c1c(NCC(=O)Nc2ccc(Br)cc2)sc2c1CCCC2,42.9% (inactive)
15,O=c1[nH]c(CNc2ccc(NCc3c(-c4ccccc4)no[n+]3[O-])cc2)nc2c1cnn2-c1ccccc1,77.8% (inactive)
16,CCNC(=O)Oc1ccc(/C(=C(/C)c2ccccc2)c2ccc(OCCN3CCCC3)cc2)cc1,81.6% (inactive)
17,O=C(CCCCCCN1CC(=O)N2[C@@H](c3ccccc3)c3[nH]c4ccccc4c3C[C@H]2C1=O)NO,46.1% (inactive)
18,Cc1cc(-c2ccc3nc(N)sc3c2)nc2ccc3[nH]ncc3c12,-44.2% (active)
19,CCN1C(=O)N(CC)C2SC(N/N=C/c3ccccc3F)=NC21 (stereo unspecified),-53.5% (active)

row,SMILES,growth
1,COc1ccc(NC2=C(Cl)C(=O)C(C)=C(C)C2=O)cc1,106% (inactive)
2,Oc1ccccc1-c1nnc(SCc2ccc(O)c3ncccc23)n1-c1ccccc1,14.4% (inactive)
3,Cc1ccc(NC(=O)c2cc(/C=C/C(=O)NO)cc(C(F)(F)F)c2)cc1Nc1nccc(-c2cccnc2)n1,-2.82% (active)
4,Cc1nn(-c2ccc(Br)cc2)c2nc(CCl)[nH]c(=O)c12,103% (inactive)
5,CCn1c2ccc(/C=N/NS(=O)(=O)CCN(C)C)cc2c2cc(/C=N/NS(=O)(=O)CCN(C)C)ccc21,96.9% (inactive)
6,CC(C)Sc1nc(NC2CC2)c(C#N)c(-c2ccccc2)n1,88.1% (inactive)
7,CCOC(=O)c1nn(-c2ccccc2)c(=O)c2c(N)c(C#N)c(-c3cccs3)cc12,90.3% (inactive)
8,COc1cc(/C=N/n2cnc3oc(-c4ccccc4)cc3c2=N)cc(CN2CCCC2)c1O,96.6% (inactive)
9,Oc1ccccc1/C=N/Nc1nc(N/N=C/c2ccccc2O)nc(N2CCOCC2)n1,58.9% (inactive)
10,O=C1C[C@@H](c2ccccc2)Oc2c(Cc3ccccc3O)c(O)c(Cc3cc(Cc4cc(Cc5ccccc5O)ccc4O)ccc3O)c(O)c21,93.8% (inactive)
11,N/C(=N\OC(=O)CSc1nc2ccccc2s1)c1ccc(Cl)cc1,101% (inactive)
12,O=C(NNc1nc2cc(F)cc(F)c2n2cccc12)c1ccncn1,26.3% (inactive)
13,CCCC(=O)NC(c1cccnc1)c1cc(Cl)c2cccnc2c1O (stereo unspecified),38.1% (inactive)
14,COc1cc(-c2nc(SCc3ccc(C)cc3)[nH]c(=O)c2C#N)ccc1OCc1ccccc1,98.2% (inactive)
15,Cc1nn(-c2ccccc2)cc1/C=N/Nc1nc(Nc2ccccc2)nc(Nc2ccc(S(N)(=O)=O)cc2)n1,-31.8% (active)
16,COc1cc2c3c(n(CCCNC4CCCCC4)c(=O)c2cc1OC)-c1cc2c(cc1C3=O)OCO2,102% (inactive)
17,COc1cc(O)c2c(c1)/C=C/C[C@H](O)[C@H](O)C(=O)/C=C\C[C@H](C)OC2=O,-15.4% (active)
18,COc1cc(C2CC(c3ccc(Nc4nc(NCCO)nc(Nc5ccc(Cl)cc5)n4)cc3)=Nc3c(N)nc(N)nc3N2)cc(OC)c1OC (stereo unspecified),74.6% (inactive)
19,O=C(c1ccc(O)cc1)[C@@H]1[C@@H]2CCCN2[C@@]2(C(=O)N(C(=O)c3ccc(F)cc3)c3ccccc32)[C@H]1c1ccc(F)cc1,88.1% (inactive)
